Test results published in PubChem BioAssay (NCATS).
Records with an inconclusive call do not appear. Entries that show only a call come without a potency. Calls of active or inactive are those of the source. Unless noted, calls come from the whole dose curve; as a rule, active = well fitted curve in the direction sought with a large enough effect; inconclusive = small, poorly fitted or top-dose-only effect, or another doubt; inactive = no such curve, though single readings can be large; an effect the other way counts as inactive or inconclusive.

Experiments:
[1] = biological target: Cytochrome P450 1A2 (Homo sapiens) (UniProt P05177); assay: p450-cyp1a2 (AID 410; calls by dose curve; note: potency is the fitted concentration of half-maximal effect)
How it was run: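 Luminescent demethylation readout: Luciferin-ME (100uM, equal to Km) turned over by 20nM CYP1A2 for 60 min at room temperature after NADPH regeneration addition, following 10 min compound preincubation. Normalization used 57 uM furafylline as full inhibition.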

[2] = biological target: Mitogen-activated protein kinase 10 (Mus musculus) (UniProt Q61831); assay: JNK3 AlphaScreen Assay (AID 530; active = well fitted curve in either direction with a large enough effect, not every such curve was filed as active;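 note: kinase came from lysate of stimulated human HepG2 cells; signal reports phosphorylation of biotinylated GST-cJun 1-79 at Ser73 with 10 µM ATP; series mostly up to about 57 µM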)
How it was run: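 qHTS titrations with 15 min compound pre-incubation before adding ATP (10 uM final). Read-out: AlphaScreen of Ser73-phosphorylated biotin-GST-cJun using HepG2 lysate JNK3 activated by IL-1β and TNFα.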

[3] = biological target: 3',5'-cyclic-AMP phosphodiesterase 4B (Homo sapiens) (UniProt Q07343); assay: qHTS Assay for Inhibitors of PDE-IV (AID 607; active = well fitted activation curve with a large enough effect in the main read-out, with a control signal flat, not every such curve was filed as active)
How it was run: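 HEK293 ACTOne cells with CNG channel (1000/well), endogenous PDE4; membrane potential dye, compounds up to 22.9 uM final. Fluorescence Ex 535/Em 590; RO 20-1724 (100 uM final) as reference.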

[4] = biological target: Cytochrome P450 3A4 (Homo sapiens) (UniProt P08684); assay: qHTS Assay for Activators of Cytochrome P450 3A4 (AID 885); note: nearly all actives have a fitted effect of over 65% in size
How it was run: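 Human CYP3A4 dealkylates Luciferin-PPXE to luciferin, which luciferase detection converts to light. Substrate was at its KM (25uM), buffer 200mM KPO4, reaction 60 min at RT.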

[5] = biological target: Cytochrome P450 2C19 (Homo sapiens) (UniProt P33261); assay: qHTS Assay for Inhibitors and Substrates of Cytochrome P450 2C19 (AID 899); note: nearly all actives have a fitted effect of over 60% in size; note: potency is the fitted concentration of half-maximal effect
How it was run: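 5nM enzyme + 10uM Luciferin-H EGE (=KM), 50mM KPO4; cpd pin-transferred, 10 min 37C; NADPH regen, 60 min 37C; stopped w/ luciferin detection reagent, 20 min; luminescence. Normalized to 57uM ketoconazole (AC100).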

[6] = biological target: Cytochrome P450 2D6 (Homo sapiens) (UniProt P10635); assay: qHTS Assay for Inhibitors and Substrates of Cytochrome P450 2D6 (AID 891); note: nearly all actives have a fitted effect of over 60% in size; note: potency is the fitted concentration of half-maximal effect
How it was run: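 Luminescent read-out of luciferin formed by 5 nM human CYP2D6 demethylating 30 uM Luciferin-ME EGE (Km level) over 60 min at room temperature after NADPH regeneration addition. Data normalized to full inhibition by 1.43 uM quinidine.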

[7] = biological target: Cytochrome P450 2C9 (Homo sapiens) (UniProt P11712); assay: qHTS Assay for Inhibitors and Substrates of Cytochrome P450 2C9 (AID 883); note: potency is the fitted concentration of half-maximal effect; nearly all actives have a fitted effect of over 60% in size
How it was run: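 Inhibition of CYP2C9 is scored as loss of luminescence, with 57uM sulphaphenazole defining 100% inhibition. Substrate Luciferin-H is used at 100uM, equal to its KM; enzyme at 10nM in 25mM KPO4, 60 min at 37C with NADPH regeneration.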

[8] = biological target: Cytochrome P450 3A4 (Homo sapiens) (UniProt P08684); assay: qHTS Assay for Inhibitors and Substrates of Cytochrome P450 3A4 (AID 884); note: nearly all actives have a fitted effect of over 50% in size; note: potency is the fitted concentration of half-maximal effect
How it was run: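 Luminescent readout of luciferin produced by CYP3A4 (20 nM) dealkylation of Luciferin-PPXE, 25 uM (its KM). NADPH-driven reaction ran 60 min at RT after 10 min compound preincubation; data scaled to 57 uM ketoconazole as 100% inhibition.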

Sequence of 3',5'-cyclic-AMP phosphodiesterase 4B (Homo sapiens) (Q07343 whole entry, looked up): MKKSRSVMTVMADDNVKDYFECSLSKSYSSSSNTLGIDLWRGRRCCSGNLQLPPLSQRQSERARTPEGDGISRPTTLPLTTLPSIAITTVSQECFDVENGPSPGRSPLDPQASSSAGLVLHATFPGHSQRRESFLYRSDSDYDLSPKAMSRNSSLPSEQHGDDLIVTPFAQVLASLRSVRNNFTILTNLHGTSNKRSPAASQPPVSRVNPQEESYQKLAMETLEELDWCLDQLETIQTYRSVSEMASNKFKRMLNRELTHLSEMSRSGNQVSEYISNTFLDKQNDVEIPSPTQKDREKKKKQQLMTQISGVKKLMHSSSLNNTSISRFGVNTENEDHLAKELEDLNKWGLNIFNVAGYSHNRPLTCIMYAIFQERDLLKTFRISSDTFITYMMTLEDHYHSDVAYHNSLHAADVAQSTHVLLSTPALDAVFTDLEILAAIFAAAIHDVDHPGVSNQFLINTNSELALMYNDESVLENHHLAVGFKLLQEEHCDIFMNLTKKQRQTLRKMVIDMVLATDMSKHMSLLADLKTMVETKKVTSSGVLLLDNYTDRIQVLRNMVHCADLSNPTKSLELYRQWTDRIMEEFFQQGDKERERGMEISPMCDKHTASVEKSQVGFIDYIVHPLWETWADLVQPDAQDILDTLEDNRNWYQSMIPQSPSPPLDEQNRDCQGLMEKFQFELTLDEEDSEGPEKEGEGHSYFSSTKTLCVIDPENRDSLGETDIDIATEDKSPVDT
Sequence of Cytochrome P450 2C9 (Homo sapiens) (P11712 whole entry, looked up): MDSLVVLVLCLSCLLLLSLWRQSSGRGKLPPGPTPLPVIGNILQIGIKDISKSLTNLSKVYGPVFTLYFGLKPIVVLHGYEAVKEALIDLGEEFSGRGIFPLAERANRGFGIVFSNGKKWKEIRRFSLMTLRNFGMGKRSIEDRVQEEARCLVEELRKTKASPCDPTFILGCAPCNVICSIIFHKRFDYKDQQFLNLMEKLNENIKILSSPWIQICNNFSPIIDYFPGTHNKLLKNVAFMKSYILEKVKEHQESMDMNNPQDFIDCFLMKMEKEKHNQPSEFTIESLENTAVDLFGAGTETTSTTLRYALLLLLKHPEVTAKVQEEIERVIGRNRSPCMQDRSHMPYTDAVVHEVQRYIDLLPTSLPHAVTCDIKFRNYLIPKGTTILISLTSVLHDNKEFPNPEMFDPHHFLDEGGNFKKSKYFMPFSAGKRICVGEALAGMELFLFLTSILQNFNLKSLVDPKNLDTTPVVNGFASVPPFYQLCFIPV
Sequence of Cytochrome P450 2C19 (Homo sapiens) (P33261 whole entry, looked up): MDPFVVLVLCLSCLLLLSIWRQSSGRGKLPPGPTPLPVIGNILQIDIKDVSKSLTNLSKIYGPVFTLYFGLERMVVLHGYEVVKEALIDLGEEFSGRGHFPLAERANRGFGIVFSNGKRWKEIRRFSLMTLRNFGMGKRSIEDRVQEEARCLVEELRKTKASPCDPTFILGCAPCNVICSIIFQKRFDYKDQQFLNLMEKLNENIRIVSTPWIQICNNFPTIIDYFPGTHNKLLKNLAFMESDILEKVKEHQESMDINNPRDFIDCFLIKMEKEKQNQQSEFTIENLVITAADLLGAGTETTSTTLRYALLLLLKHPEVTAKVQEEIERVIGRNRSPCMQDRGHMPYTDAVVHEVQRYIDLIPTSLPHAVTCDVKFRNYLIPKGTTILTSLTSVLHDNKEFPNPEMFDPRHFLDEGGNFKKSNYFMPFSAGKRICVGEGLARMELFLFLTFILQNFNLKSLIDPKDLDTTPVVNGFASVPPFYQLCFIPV
Sequence of Cytochrome P450 3A4 (Homo sapiens) (P08684 whole entry, looked up): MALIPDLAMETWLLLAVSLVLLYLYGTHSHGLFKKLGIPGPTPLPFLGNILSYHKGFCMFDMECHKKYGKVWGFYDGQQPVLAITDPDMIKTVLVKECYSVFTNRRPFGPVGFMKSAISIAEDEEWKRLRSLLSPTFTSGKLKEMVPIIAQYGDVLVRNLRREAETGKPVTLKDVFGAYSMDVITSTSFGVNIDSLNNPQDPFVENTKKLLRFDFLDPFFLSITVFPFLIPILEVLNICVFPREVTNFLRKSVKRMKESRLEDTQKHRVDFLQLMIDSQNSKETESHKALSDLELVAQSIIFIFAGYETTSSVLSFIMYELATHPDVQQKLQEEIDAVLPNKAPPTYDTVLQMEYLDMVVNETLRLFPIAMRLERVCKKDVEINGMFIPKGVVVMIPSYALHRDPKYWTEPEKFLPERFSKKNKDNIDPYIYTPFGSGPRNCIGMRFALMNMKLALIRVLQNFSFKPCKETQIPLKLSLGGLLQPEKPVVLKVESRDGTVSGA
Sequence of Cytochrome P450 1A2 (Homo sapiens) (P05177 whole entry, looked up): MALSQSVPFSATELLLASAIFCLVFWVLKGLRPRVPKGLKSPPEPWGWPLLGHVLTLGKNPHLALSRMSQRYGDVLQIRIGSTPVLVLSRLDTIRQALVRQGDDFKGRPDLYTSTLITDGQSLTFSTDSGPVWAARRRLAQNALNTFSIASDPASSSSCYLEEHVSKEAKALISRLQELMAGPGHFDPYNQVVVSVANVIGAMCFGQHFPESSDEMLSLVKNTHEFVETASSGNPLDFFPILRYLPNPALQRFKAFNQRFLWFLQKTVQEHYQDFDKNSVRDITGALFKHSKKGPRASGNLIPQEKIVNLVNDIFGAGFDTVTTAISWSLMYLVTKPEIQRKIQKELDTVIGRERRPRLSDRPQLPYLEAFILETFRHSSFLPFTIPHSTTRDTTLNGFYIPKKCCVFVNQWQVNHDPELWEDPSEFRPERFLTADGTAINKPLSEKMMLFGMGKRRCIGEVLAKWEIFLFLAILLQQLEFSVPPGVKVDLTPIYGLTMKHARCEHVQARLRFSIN
Sequence of Cytochrome P450 2D6 (Homo sapiens) (P10635 whole entry, looked up): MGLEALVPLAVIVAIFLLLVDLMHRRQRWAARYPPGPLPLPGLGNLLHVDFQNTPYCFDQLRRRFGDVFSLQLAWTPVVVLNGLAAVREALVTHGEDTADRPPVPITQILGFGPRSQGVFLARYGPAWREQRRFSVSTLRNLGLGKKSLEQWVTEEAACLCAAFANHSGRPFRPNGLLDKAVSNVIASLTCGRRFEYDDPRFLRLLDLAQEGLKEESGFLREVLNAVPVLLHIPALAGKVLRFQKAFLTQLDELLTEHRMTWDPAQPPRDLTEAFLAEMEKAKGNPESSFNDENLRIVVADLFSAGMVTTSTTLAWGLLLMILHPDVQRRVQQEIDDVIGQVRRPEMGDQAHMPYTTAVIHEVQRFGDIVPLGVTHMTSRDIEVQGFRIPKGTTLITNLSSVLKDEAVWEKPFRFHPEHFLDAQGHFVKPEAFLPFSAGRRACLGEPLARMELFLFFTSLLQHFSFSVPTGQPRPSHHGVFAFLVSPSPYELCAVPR

Compound	Potency [1]	Potency [2]	Potency [3]	Potency [4]	Potency [5]	Potency [6]	Potency [7]	Potency [8]
CCCC[C@@H]1C[C@H]1C(NC(=O)c1cccnc1)c1ccc(Cl)cc1 (stereo not given in full)	7.94 µM (active)	inactive	inactive	inactive	2 µM (active)			
C[C@@H](C(=O)Nc1ccc2ccccc2c1)[C@H]1C[C@]1(C)[C@H](NC(=O)Oc1ccc(F)cc1)c1ccccc1	inactive	inactive	inactive	inactive		2.51 µM (active)		
CCCC[C@@H]1C[C@H]1C(NC(=O)c1cccs1)c1ccc(-c2ccccc2)cc1 (stereo not given in full)	2 µM (active)	inactive		inactive			1.58 µM (active)	
COC(=O)c1ccc(C23CC2(C(NP(=O)(c2ccccc2)c2ccccc2)c2ccccc2)C3)cc1 (stereo not given)	15.8 µM (active)	inactive		inactive				3.16 µM (active)
COC(=O)[C@@H]1C[C@H]1[C@@H](NC(=O)c1ccccc1)c1ccccc1	5.01 µM (active)	inactive	inactive		1.26 µM (active)			
CCCC[C@@H]1C[C@H]1C(NC(=O)c1ccccc1)c1ccccc1 (stereo not given in full)	2.51 µM (active)	inactive		inactive	0.398 µM (active)		7.94 µM (active)	
COC(=O)[C@@]1(Cc2ccc(F)cc2)[C@H]2c3cc(C(=O)N4CCCC4)n(CCc4ccc(O)c(O)c4)c3C[C@H]2CN1C(=O)c1ccccc1	20 µM (active)	inactive		inactive			3.16 µM (active)	2.51 µM (active)
CCC/C=C(\CCC)C(NS(=O)(=O)c1cccc2cccnc12)c1ccc(-c2ccccc2)cc1 (stereo not given)	0.794 µM (active)	inactive		inactive			2 µM (active)	3.16 µM (active)
CC[C@@H]1OC(=O)[C@@H](C)[C@H](O[C@@H]2C[C@@](C)(OC)[C@@H](O)[C@H](C)O2)[C@H](C)[C@H](O[C@@H]2O[C@@H](C)C[C@@H](N(C)C)[C@H]2O)[C@@](C)(O)C[C@H](C)C(=O)[C@@H](C)[C@H](O)[C@@]1(C)O	inactive	inactive	inactive		inactive	inactive		
CCCC/C=C/C(NC(=O)c1cccs1)c1ccccc1 (stereo not given)	1.58 µM (active)	inactive		inactive	1.58 µM (active)		0.316 µM (active)	
CCC/C=C(\CCC)C(NP(=O)(c1ccccc1)c1ccccc1)c1ccc(C(F)(F)F)cc1 (stereo not given)	inactive	inactive						inactive
CCCCCC1=C2CNC(Cc3ccccc3)(C(=O)OC)C=C2C(C)C1=O (stereo not given)	15.8 µM (active)	inactive	inactive	inactive	6.31 µM (active)			
COc1ccc2nc3c(cc2c1)Cc1ccccc1-3	0.251 µM (active)	inactive		inactive	2.51 µM (active)	6.31 µM (active)	6.31 µM (active)	6.31 µM (active)
CCC/C=C(\CCC)C(NS(=O)(=O)c1cccc2cccnc12)c1ccc(C(=O)OC)cc1 (stereo not given)	6.31 µM (active)	inactive		inactive	3.16 µM (active)		1.58 µM (active)	5.01 µM (active)
COC(=O)[C@@]1(Cc2ccccc2)[C@H]2c3cc(C(=O)N4CCCC4)n(Cc4ccc(O)c(OC)c4)c3C[C@H]2CN1C(=O)c1ccccc1	25.1 µM (active)	inactive		inactive	0.501 µM (active)		2.51 µM (active)	2 µM (active)
CCC/C=C(\CCC)C(NC(=O)c1ccc(C(=O)OC)cc1)c1ccc(C(=O)OC)cc1 (stereo not given)	inactive	inactive		inactive			2 µM (active)	
c1ccc2c(c1)Cc1cc3ccccc3nc1-2	0.1 µM (active)	inactive		inactive	5.01 µM (active)		10 µM (active)	20 µM (active)
CCC[C@@H]1C[C@@]1(CCC)C(NS(=O)(=O)c1cccc2cccnc12)c1ccc(Cl)cc1 (stereo not given in full)	inactive	inactive		inactive	3.16 µM (active)		7.94 µM (active)	
CCCc1cc2c(n1CCc1ccc(Cl)cc1)C(C)C1CN(C(=O)c3ccccc3)C(C)(C(=O)OC)C21 (stereo not given)	25.1 µM (active)	inactive	inactive	inactive	6.31 µM (active)	5.01 µM (active)		
CC[C@H]1C2=C3C(CC[C@H]4C(OC)OC[C@](C)([C@@H]34)N(C(=O)OC(C)(C)C)C2)C(CO)C1CO (stereo not given in full)	12.6 µM (active)	inactive	inactive	inactive	inactive			
